# CHT block – inhibitors of human choline transporter CHT; High affinity choline transporter 1 (Homo sapiens), Q9GZV3; CHT-expressing cells, membrane potential dye, choline response; stronger effect = lower value; B-score at 10 µM; 0.86% of 310,000 active;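 active means B-score over 3 SD under the library average, and starting fluorescence ratio not unusually high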;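 further: choline stimulus applied at its EC90 after an EC20 pre-addition; B-score computed on integrated fluorescence ratio after choline addition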
# ANO1 block – TMEM16A chloride channel inhibitors, primary screen, cell-based, HTS. Anoctamin-1 (Mus musculus), Q8BHY3. HEK293 TMEM16A/YFP iodide influx fluorescence, ionomycin. normalized B-score (activity score, 25-100; higher = stronger inhibition) at 10 µM. 1.2% of 310,000 active;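 active means ratio plate-corrected score three or more library SD toward inhibition, starting fluorescence score within five deviations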;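 further: score derived from kinetic fluorescence span divided by baseline fluorescence per well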
# PHOSPHO1 block – PubChem AID 1565 | inhibition, % at 13.3 µM | 1.1% of 290,000 active | recombinant PHOSPHO1, absorbance phosphatase assay | Phosphoethanolamine/phosphocholine phosphatase (Homo sapiens), Q8TCT1; in the data active means inhibition above about 60%
# Target sequence (Q8TCT1 whole entry, looked up): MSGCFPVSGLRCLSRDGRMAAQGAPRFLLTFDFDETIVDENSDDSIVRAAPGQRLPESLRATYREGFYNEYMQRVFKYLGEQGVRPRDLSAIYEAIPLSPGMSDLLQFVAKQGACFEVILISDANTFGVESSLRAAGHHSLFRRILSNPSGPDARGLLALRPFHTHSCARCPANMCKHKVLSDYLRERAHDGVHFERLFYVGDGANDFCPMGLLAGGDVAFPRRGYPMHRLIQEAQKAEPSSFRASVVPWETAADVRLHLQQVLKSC
# TMEM16A act – TMEM16A chloride channel activators or potentiators, primary screen, cell-based, HTS | Anoctamin-1 (Mus musculus), Q8BHY3 | HEK293 TMEM16A/YFP-H148Q/I152L, iodide quench fluorescence; stronger effect = lower value | B-score at 10 µM | 0.3% of 340,000 active;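 active means fluorescence-ratio B-score plate-corrected deviation score at least 3 library SD below zero, with starting fluorescence score within 5 deviations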;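 further: channel opened by trigger with iodide after compound preincubation; score built on the fluorescence ratio of max minus min over baseline; more negative score means more quench and so TMEM16A activation or potentiation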
# HDAC3 inh – HDAC3 deacetylase inhibitors, primary screen, biochemical, fluorescence, cell-free homogeneous | Histone deacetylase 3 (Homo sapiens), O15379 | recombinant HDAC3, fluorogenic peptide/trypsin coupled | inhibition, % at 8.3 µM | 0.15% of 320,000 active; in the data active means inhibition above about 26%, passing the limit was not always enough; inconclusive means no clear call, values can overlap the other calls
# CHT PAM – CHT positive allosteric modulators, primary screen, cell-based, membrane potential dye, choline EC20. High affinity choline transporter 1 (Homo sapiens), Q9GZV3. CHT-expressing cells; stronger effect = higher value; LV-AA mutant CHT in HEK293 cells. B-score at 10 µM. 0.49% of 310,000 active. AID 488977, 2010;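 active means initial fluorescence not abnormally high and integrated response B-score, plate-corrected, over 3 SD above library mean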
# * hit, by the source's call; i = inactive; ? = inconclusive; / = no result shown. An excerpt weighted towards active compounds, which were near 3.2% of everything screened.
SMILES,CHT block,ANO1 block,PHOSPHO1 block,TMEM16A act,HDAC3 inh,CHT PAM
Cn1c(=N)n(CC(=O)c2ccc(Br)cc2)c2ccccc21,i,i,/,i,4.9,i
Cn1c(SCC(=O)N2CCOCC2)nnc1-c1cccc(NC(=O)c2ccccc2)c1,i,i,91.8*,i,0.7,i
NC(=O)CCCSc1nc2ccccc2[nH]1,i,i,8.0,i,5.5,i
Cc1ccccc1C(C(=O)NCc1ccccc1)N(Cc1ccco1)C(=O)c1ccccn1 (stereo not drawn),i,i,42.0,i,0.6,i
CCOc1ccc(NS(=O)(=O)c2cc(NC(=O)CCS(=O)(=O)c3ccc(C)cc3)ccc2OC)cc1,-5.14*,i,13.5,i,-4.7,i
CC1CN(c2cc(=O)n(-c3ccc(Cl)cc3)c(=O)[nH]2)CC(C)O1 (stereo not drawn),/,/,43.1,i,/,/
COc1ccc(C(=O)COC(=O)CCC(=O)Nc2ccc(C(C)=O)cc2)cc1,i,i,26.5,i,-5.7,i
O=C(COc1ccc2ccccc2c1Br)NC(=S)Nc1cccc(CO)c1,i,i,11.0,i,-1.0,i
CCn1c(SCC(=O)c2cc(C)n(C)c2C)nnc1-c1ccccc1,i,i,62.2*,i,1.4,i
CNC(=S)N(CCc1c(C)[nH]c2ccc(OC)cc12)Cc1cccnc1,i,i,59.3,i,-2.1,i
C/C(=N\Nc1ccc(Cl)c(C(=O)O)c1)c1ccc(N2CCOCC2)cc1,i,25*,17.4,i,2.9,i
C[C@]12C=CC(=O)C=C1CCC1C3CC[C@](O)(C(=O)CO)[C@@]3(C)CC3OC312 (stereo partly drawn),i,i,-9.8,i,-4.7,i
CN1CCN(S(=O)(=O)c2cccc(C(=O)N(C)Cc3cccs3)c2)CC1,/,/,/,i,-0.8,/
O=C(CSc1nnc(CNc2ccc(F)cc2)n1Cc1ccco1)N1CCOCC1,i,i,87.9*,i,6.0,i
Cc1ccccc1-n1c(C)nnc1SCC(=O)NCC1CCCO1 (stereo not drawn),i,i,66.8*,i,-3.9,i
O=C(CSc1cccc[n+]1[O-])c1cc2ccccc2o1,i,i,79.4*,i,12.7,i
COc1ccc(C2Nc3ccccc3C(=O)N2Cc2ccco2)cc1COc1ccccc1F (stereo not drawn),i,i,13.9,i,-2.6,i
Cn1c(SCC(=O)N2CCN(c3ccccc3)CC2)nnc1-c1ccco1,i,i,26.1,i,4.2,i
COc1cc(/C=N/NC(=O)C23CC4CC(CC(C4)C2)C3)cc(Br)c1O,i,i,-8.9,i,6.3,i
COc1ccc(S(=O)(=O)Nc2ccc(O)c(Sc3ncn[nH]3)c2)cc1,i,i,-3.2,i,0.8,i
CN1CCN(C(=O)CCCN2C(=O)/C(=C/c3cccc(Br)c3)SC2=S)CC1,/,/,22.5,i,/,/
Clc1ccc(C2=Nn3c(nnc3-c3n[nH]c4c3CCC4)SC2)cc1,i,i,73.3*,i,0.3,i
Nc1ccc2c(c1)C(=O)C(=O)c1ccccc1-2,i,25*,62.5*,i,-1.6,i
Cn1c(SCC(=O)N/N=C/C=C\c2ccco2)nc2ccccc21,i,i,73.4*,i,5.4,i
C#CCOCCOCCOCCNc1nc(N2CCN(C(=O)CCCCCCCCCCNC(=O)[C@H](CCCN=C(N)N)n3cc(C[C@@H](C)CC)nn3)CC2)nc(N2CCN(C(=O)CCCCCCCCCCNC(=O)[C@@H]([C@H](C)CC)n3cc(CCCCCN)nn3)CC2)n1,i,25*,/,/,32.6*,i
SMILES,CHT block,ANO1 block,PHOSPHO1 block,TMEM16A act,HDAC3 inh,CHT PAM
O=C(CSc1nnc(C2CC2)n1Cc1ccccc1)c1cc2ccccc2o1,i,i,97.1*,i,-2.5,i
O=C(O)C[C@H]1c2cc(F)ccc2S(=O)(=O)N1C1CCCC1,i,i,/,i,2.6,i
Cc1ccc(S(=O)(=O)N2[C@@H](c3cccc(Cl)c3)C(C(=O)O)=CC[C@H]2c2ccc(C(C)C)cc2)cc1,i,100*,/,i,2.0,i
CC(C)Nc1nc(NC(C)C)nc(N(C)n2cnnc2)n1,i,i,94.1*,i,1.7,i
CCCCc1c(O)nc(SCC(=O)c2ccccc2)[nH]c1=O,i,i,14.0,i,45.6*,i
Brc1ccccc1C1=Nn2c(nnc2-c2ccccc2)SC1,i,i,83.3*,i,0.0,i
CS(=O)(=O)N(Cc1ccccc1)c1ccc(C(=O)NCCSCc2ccco2)cc1,i,i,2.5,i,0.9,i
CCOc1ccc(NC(=O)c2nccnc2CO)cc1,i,i,18.3,i,0.9,i
CN(Cc1nccs1)C(=O)c1cc(COc2cccc3cnccc23)on1,i,i,54.3,i,-11.0,i
O=C(Cn1nc(-c2ccccc2)c2ccccc2c1=O)NCC1CCCO1 (stereo not drawn),i,i,14.4,i,0.3,i
COc1ccc(S(=O)(=O)N2CCN(CC(=O)NC3CC3)CC2)cc1,i,i,61.6*,i,-0.8,i
CN1C(=O)/C(=C/c2cc(N=Nc3ccccc3)ccc2O)SC1=S,i,100*,18.1,i,-1.4,i
S=c1[nH]nc(Nc2cccc(Cl)c2)s1,i,i,79.5*,i,6.4,i
CC(C)(C)OC(=O)N1Cc2ccccc2C[C@H]1C(=O)N1CCC[C@H]1C(=O)O,i,i,/,i,-0.6,i
O=C1c2cccc(OCc3ccc(F)cc3)c2CCN1Cc1ccc(F)cc1,i,25*,-11.7,i,0.1,i
Cc1ccccc1-n1c(SCC(=O)c2cc(C)n(C)c2C)nnc1-c1cccnc1,i,i,86.5*,i,7.0,i
CC1CCC(O)(C(C(=O)O)c2ccccc2)CC1 (stereo not drawn),/,/,/,i,/,/
Cc1ccc(-n2nnnc2SCC(=O)c2cc(C)n(CC3CCCO3)c2C)cc1 (stereo not drawn),i,i,74.4*,i,0.3,i
CCCCC(=O)Nc1nc(C)c(-c2csc(Nc3ccccc3OC)n2)s1,i,i,93.8*,i,4.4,i
